In PubChem BioAssay (NCI):
The panel holds about 79,000 compounds, 15% with a hit somewhere; the sample as a whole holds those more often. Rule as the data show it: active = growth inhibition above about 70%; inactive = the rest.

Key:
[1] = NCI Yeast Anticancer Drug Screen. Data for the rad50 strain (AID 155);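 also: 0% = growth of vehicle-only cultures of the same strain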; details: S. cerevisiae rad50 strain growth inhibition; at 50.0 µM; hits give high values
Procedure, shortened: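 Inhibition values express reduced yeast growth in compound-treated cultures relative to vehicle-treated controls.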

[2] = NCI Yeast Anticancer Drug Screen. Data for the mec2-1 strain (AID 157); details: S. cerevisiae mec2-1 strain, at 50.0 µM, hits give high values
Procedure, shortened: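 Strain: mec2-1 (DNA repair/cell cycle alteration). Compound exposure, then growth measured; inhibition expressed relative to vehicle.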

[3] = NCI Yeast Anticancer Drug Screen. Data for the sgs1 mgt1 strain (AID 161);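 also: 0% = growth of cultures given vehicle only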; details: S. cerevisiae sgs1 mgt1 strain, at 50.0 µM, hits give high values
Procedure, shortened: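 Test agents were incubated with a DNA-repair-mutant yeast strain. Growth was then read and compared against vehicle-treated controls.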

[4] = NCI Yeast Anticancer Drug Screen. Data for the cln2 rad14 strain (AID 165);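 also: 0% = growth equal to vehicle treated cultures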; details: S. cerevisiae cln2 rad14 strain, at 50.0 µM, hits give high values
Procedure, shortened: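 Compounds are applied to the cln2 rad14 yeast strain, and growth is then compared with that of vehicle-treated cultures to give inhibition.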

[5] = NCI Yeast Anticancer Drug Screen. Data for the bub3 strain (AID 167); details: S. cerevisiae bub3 mutant strain, at 50.0 µM, hits give high values
Procedure, shortened: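 Steps: expose the mutant yeast strain to compound; grow alongside vehicle-treated cultures; measure growth; express inhibition against the vehicle cultures.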

[6] = NCI Yeast Anticancer Drug Screen. Data for the mlh1 rad18 strain (AID 175); details: S. cerevisiae mlh1 rad18 strain growth inhibition; at 50.0 µM; hits give high values
Procedure, shortened: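 Read-out is yeast growth inhibition, calculated against vehicle-only controls. The compound was applied to a strain engineered with DNA damage repair alterations.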

Measured: growth inhibition

O=C(O)c1cccc(F)c1C(=O)c1ccc2ccccc2c1
inactive: [1] -13.7% | [2] 4.15% | [3] -12.8% | [4] -15.2% | [5] -22.1% | [6] -9.7%

Cc1ccc(S(=O)(=O)NNCCC#N)cc1
inactive: [1] -5% | [2] 6.05% | [3] -4.35% | [4] -0.15% | [5] -4.9% | [6] 7.75%

COc1ccc(C(=O)C(C(=O)C(=O)NCCCNC(=O)C(=O)C(C(=O)c2ccc(OC)cc2)c2ccc(OC)cc2)c2ccc(OC)cc2)cc1 (configuration not stated)
inactive: [1] -11.9% | [2] -25.6% | [3] -7.1% | [4] 13.8% | [5] -9.25% | [6] -10.7%

CCOC(=O)C1=C(C)N(NC(N)=O)C2(O)CCCC(=O)C12C (configuration not stated)
inactive: [1] 5.35% | [2] -0.45% | [3] 0.65% | [4] -52.2% | [5] -3.8% | [6] 2.2%

Oc1c(O)c(O)c(O)c(O)c1O
inactive: [1] -5.3% | [2] 4.15% | [3] 7.45% | [4] -13.9% | [5] -0.45% | [6] -3%

CN(C)c1ccc(/C=C(\C#N)C(=O)c2ccccc2)cc1
inactive: [1] -9.8% | [2] 8.25% | [3] 8.9% | [4] -7.15% | [5] 6.85% | [6] 22.9%

COc1ccccc1NCC(=O)Nn1c(C)nc2ccc(S(=O)(=O)Nc3ccccc3OC)cc2c1=O
inactive: [1] 2.85% | [2] -18.9% | [3] 20.9% | [4] 16.2% | [5] 1.55% | [6] 0.1%

Nc1nc(NCc2ccccc2)cc(=O)[nH]1
inactive: [1] 3.35% | [2] -20.8% | [3] -5.25% | [4] -0.4% | [5] -20.8% | [6] -2.75%

Cc1cccc(C)[n+]1[O-]
inactive: [1] 1.6% | [2] 5.25% | [3] -6.9% | [4] -38.8% | [5] 16.5% | [6] 0.65%

CN1CCN(CCCBr)CC1
inactive: [1] -8.85% | [2] -5.3% | [3] -24.9% | [4] -31.8% | [5] -31.9% | [6] -4.3%

CCOC(=O)C(CC(c1ccc2c(c1)OCO2)C(C(=O)N(C(C)C)C(C)C)[N+](=O)[O-])C(=O)OCC (configuration not stated)
inactive: [1] 54.9% | [2] 21.4% | [3] 60.5% | [4] 16.2% | [5] 11.8% | [6] 26.4%

Cc1ccc(-n2nnc(-c3ccc(Cl)c(Cl)c3)n2)cc1
inactive: [1] -30.9% | [2] -40.8% | [3] -4.45% | [4] -12.1% | [5] -18.6% | [6] -31.5%

CCOC(=O)C(C(C)=O)C(c1ccc(N(C)C)cc1)C(C(C)=O)C(=O)OCC (configuration not stated)
inactive: [1] 8.75% | [2] -7% | [3] 7.75% | [4] -6.2% | [5] -4% | [6] 9.45%

Brc1cc(Br)c(-c2c(Br)cc(Br)cc2Br)c(Br)c1
inactive: [1] -20.8% | [2] -30.2% | [3] -16.1% | [4] 4.2% | [5] -7.5% | [6] -15.7%

CCCC(=O)NS(=O)(=O)c1ccc(C)cc1
inactive: [1] 2.85% | [2] 7.3% | [3] 3.45% | [4] -24.9% | [5] 0.25% | [6] 5.75%

O=C(c1ccccc1)C(N=Nc1ccccc1)(c1ccccc1)c1ccccc1
inactive: [1] 4.15% | [2] -6% | [3] -1.8% | [4] -7.05% | [5] -0.85% | [6] 21.6%

CCCCN1CCNC1=S
inactive: [1] -0.85% | [2] -13.2% | [3] 4.25% | [4] -10.6% | [5] -28.4% | [6] 9.35%

[O-]c1c[n+](-c2cc(Cl)ccc2Cl)no1
inactive: [1] 11.2% | [2] 2.9% | [3] -3.4% | [4] 4.8% | [5] -1.4% | [6] 2.55%

O=C(CCCCC(=O)N1CCOCC1)N1CCOCC1
inactive: [1] -9.3% | [2] -21.9% | [3] -2.45% | [4] -19.6% | [5] 2.1% | [6] -9.4%

CCOC(=O)c1sc(SC)nc1NC(=O)c1ccc(Cl)cc1
inactive: [1] -26.6% | [2] 19.8% | [3] -49.6% | [4] 0.7% | [5] -2.55% | [6] -24.7%

COC(=O)c1ccccc1CC1Cc2ccc3c(c2C1)CCC3 (configuration not stated)
inactive: [1] -0.8% | [2] 5.45% | [3] -1.65% | [4] -31.6% | [5] 2.55% | [6] 13.7%

CC(C(=O)OCc1ccccc1)(c1ccco1)N1C(=O)OC(c2ccccc2)C1c1ccccc1 (configuration not stated)
inactive: [1] -4.35% | [2] -3.5% | [3] 4.55% | [4] -3.5% | [5] -17.1% | [6] -23.1%

Cc1cc(C)c(CC#N)s1
inactive: [1] -25.2% | [2] -12.1% | [3] -1.65% | [4] -52.6% | [5] -15.4% | [6] -22.3%

O=c1[nH]/c(=C/c2ccc3c(c2)OCO3)c(=O)[nH]/c1=C/c1ccc2c(c1)OCO2
inactive: [1] -24.2% | [2] -20% | [3] -22.8% | [4] -13% | [5] -34.4% | [6] 20.2%

O=C1CC(c2ccccc2)C(c2ccccc2)C1C(=O)OCCc1ccccc1 (configuration not stated)
inactive: [1] 36% | [2] 2.85% | [3] 2.45% | [4] 1.5% | [5] -16.9% | [6] 1.3%

CCc1nc(N)nc(N)c1-c1ccc2c(c1)nnn2CCc1ccccc1
inactive: [1] 11.2% | [2] 0.1% | [3] 3.6% | [4] 10.7% | [5] 5.05% | [6] 16.1%

O=CCC(=O)c1ccc(Br)cc1
inactive: [1] 8.95% | [2] 3.15% | [3] 2.3% | [4] 2.45% | [5] -11.7% | [6] 6.85%

O=C(Nc1ccc2ccccc2c1)c1ccc(Cl)c(Cl)c1
inactive: [1] -5% | [2] 29.6% | [3] 24.9% | [4] -6.8% | [5] 18.9% | [6] 27.4%

CN(C)CCN(C)CCN(C)CCN(C)C
inactive: [1] -10.4% | [2] -25.8% | [3] 11.8% | [4] -6.75% | [5] 5.9% | [6] -6.7%

CCCCCn1c(=O)c2cc3c(=O)n(CCCCC)c(=O)c3cc2c1=O
inactive: [1] 14.2% | [2] 7.3% | [3] 16.2% | [4] -52.6% | [5] 10% | [6] -5.6%

Cn1cnnc1Sc1c([N+](=O)[O-])nc(-c2ccc([N+](=O)[O-])cc2)n1C
inactive: [1] -3.5% | [2] 3.15% | [3] 10.1% | [4] 35.1% | [5] 11.6% | [6] 8.95%

Nc1ccc(S(=O)(=O)n2c(=O)oc3cc(Cl)ccc32)cc1
inactive: [1] 0.75% | [2] 5.75% | [3] 8.9% | [4] -6.7% | [5] 14.1% | [6] 19.8%

Cc1ccc(OCC2OC(n3cnc4nc(Nc5ccc(Cl)c(Cl)c5)nc(Cl)c43)CC2Oc2ccc(C)cc2)cc1 (configuration not stated)
inactive: [1] 6.9% | [2] 10.8% | [3] -40.2% | [4] 14.1% | [5] -20.3% | [6] -33%

OCCN(CO)CCO
inactive: [1] -23.8% | [2] 6.35% | [3] -0.25% | [4] -2.6% | [5] 2.6% | [6] -25.2%

COCn1cnc2c(ccn2C2OC(CO)C(O)C2O)c1=O (configuration not stated)
inactive: [1] -25.4% | [2] 0% | [3] -8.9% | [4] -2.1% | [5] 4% | [6] 4.55%

Cc1ccc(S(=O)(=O)N2CCOCC2)cc1
inactive: [1] -2.9% | [2] -20.1% | [3] -13.3% | [4] 15.5% | [5] -0.7% | [6] -30.4%

Nc1nc(N)c2nc(-c3ccc([N+](=O)[O-])cc3)c(=O)[nH]c2n1
inactive: [1] -9.75% | [2] -8.5% | [3] -2.05% | [4] -11.3% | [5] 29.2% | [6] 14.7%
